Experimental data published in PubChem BioAssay AID602261 (Sanford-Burnham Center for Chemical Genomics, 2012).
The whole screen tested about 360,000 compounds, of which about 2,400 (0.67%) were called active.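 How the source made its calls: active means compounds whose normalised, plate-corrected inhibition of enzyme fluorescence in the single-dose primary screen is 50% or more; inactive means the rest.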 The list comes from a sample in which actives are over-represented; it also holds similar structures and randomly drawn compounds.

Target: Fatty acid synthase (Homo sapiens) (UniProt P49327)
Test: FAS thioesterase domain inhibitors, primary screen, biochemical, fluorescence intensity, uHTS (AID 602261);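 further: 0% = DMSO with enzyme and 100% = substrate without enzyme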
Settings: recombinant FAS-TE, OMFH fluorogenic substrate, fluorescence endpoint; at 15 µM; hits give high values

Chain of Fatty acid synthase (Homo sapiens) (P49327 whole entry, looked up, the tested form may be a part): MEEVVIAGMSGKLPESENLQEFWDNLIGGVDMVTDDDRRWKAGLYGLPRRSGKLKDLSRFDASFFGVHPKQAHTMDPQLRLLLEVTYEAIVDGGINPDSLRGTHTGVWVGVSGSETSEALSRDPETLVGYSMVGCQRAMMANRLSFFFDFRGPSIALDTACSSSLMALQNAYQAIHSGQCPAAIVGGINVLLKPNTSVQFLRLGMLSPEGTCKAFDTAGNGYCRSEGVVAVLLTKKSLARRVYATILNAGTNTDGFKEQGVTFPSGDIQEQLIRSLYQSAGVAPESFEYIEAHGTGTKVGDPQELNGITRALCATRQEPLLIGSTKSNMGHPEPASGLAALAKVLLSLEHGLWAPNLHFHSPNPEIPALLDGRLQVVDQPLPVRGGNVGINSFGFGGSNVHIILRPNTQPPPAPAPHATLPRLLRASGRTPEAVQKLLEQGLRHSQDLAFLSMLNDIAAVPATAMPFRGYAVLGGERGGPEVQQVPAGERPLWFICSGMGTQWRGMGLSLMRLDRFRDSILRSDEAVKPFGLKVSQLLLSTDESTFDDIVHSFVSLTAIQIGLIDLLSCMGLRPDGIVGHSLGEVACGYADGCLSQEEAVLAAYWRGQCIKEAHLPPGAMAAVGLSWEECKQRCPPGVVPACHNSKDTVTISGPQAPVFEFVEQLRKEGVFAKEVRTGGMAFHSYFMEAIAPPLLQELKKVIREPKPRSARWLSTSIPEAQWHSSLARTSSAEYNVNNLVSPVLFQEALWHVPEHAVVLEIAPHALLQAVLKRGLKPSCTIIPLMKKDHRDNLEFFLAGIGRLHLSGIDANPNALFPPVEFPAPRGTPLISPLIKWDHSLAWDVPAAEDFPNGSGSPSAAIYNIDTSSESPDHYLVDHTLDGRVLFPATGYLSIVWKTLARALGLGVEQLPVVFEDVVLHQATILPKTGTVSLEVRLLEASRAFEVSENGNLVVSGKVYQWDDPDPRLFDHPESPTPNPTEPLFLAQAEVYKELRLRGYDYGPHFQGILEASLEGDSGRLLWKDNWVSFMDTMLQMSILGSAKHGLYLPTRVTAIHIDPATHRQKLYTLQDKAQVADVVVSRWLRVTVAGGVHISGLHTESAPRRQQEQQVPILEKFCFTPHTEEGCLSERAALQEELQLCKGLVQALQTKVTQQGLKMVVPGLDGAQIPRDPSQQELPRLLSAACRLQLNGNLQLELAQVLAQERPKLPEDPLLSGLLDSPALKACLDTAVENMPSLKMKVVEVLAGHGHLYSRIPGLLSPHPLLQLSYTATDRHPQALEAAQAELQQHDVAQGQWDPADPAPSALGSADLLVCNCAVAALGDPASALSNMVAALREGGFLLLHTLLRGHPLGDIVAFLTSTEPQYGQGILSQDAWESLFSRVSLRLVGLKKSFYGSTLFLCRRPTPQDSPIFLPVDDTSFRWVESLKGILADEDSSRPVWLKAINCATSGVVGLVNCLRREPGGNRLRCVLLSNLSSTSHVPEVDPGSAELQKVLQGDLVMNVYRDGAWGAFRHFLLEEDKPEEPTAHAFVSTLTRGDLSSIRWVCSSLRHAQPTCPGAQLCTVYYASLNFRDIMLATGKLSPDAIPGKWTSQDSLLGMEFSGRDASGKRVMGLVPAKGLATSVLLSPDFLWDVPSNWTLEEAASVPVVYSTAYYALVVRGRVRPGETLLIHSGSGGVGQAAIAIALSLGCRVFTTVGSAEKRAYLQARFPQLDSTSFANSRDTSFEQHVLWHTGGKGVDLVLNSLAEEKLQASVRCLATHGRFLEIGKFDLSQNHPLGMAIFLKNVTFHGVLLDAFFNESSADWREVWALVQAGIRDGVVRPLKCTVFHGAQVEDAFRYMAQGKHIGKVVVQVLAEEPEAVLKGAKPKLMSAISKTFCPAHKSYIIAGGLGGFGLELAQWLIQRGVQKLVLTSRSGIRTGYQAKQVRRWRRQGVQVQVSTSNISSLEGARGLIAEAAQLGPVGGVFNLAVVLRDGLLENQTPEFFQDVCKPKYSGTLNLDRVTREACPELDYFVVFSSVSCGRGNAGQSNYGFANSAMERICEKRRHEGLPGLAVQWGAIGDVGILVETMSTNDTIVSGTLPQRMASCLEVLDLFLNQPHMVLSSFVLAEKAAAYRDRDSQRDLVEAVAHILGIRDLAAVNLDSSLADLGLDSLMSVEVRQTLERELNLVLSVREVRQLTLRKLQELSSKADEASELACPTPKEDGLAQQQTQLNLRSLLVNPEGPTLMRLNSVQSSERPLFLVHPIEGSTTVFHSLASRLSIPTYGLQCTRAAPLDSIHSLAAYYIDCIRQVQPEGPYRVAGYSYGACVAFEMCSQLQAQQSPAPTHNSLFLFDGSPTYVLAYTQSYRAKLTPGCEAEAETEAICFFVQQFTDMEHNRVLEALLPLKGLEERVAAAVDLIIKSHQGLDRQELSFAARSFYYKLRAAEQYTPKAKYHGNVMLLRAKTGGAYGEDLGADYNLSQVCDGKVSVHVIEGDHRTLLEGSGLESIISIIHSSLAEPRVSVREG

inhibition, inactive:
CC(C)(C)N1C(=O)[C@H]2[C@@H](c3ccc(Br)cc3)N3C(=O)N(c4cccc(Cl)c4)C(=O)[C@@]3(C)[C@H]2C1=O 31.7%
CC(C)(O)C#Cc1ncc(C(F)(F)F)cc1Cl -1.4%
CCN1CCN(c2ccc([N+](=O)[O-])cc2C(=O)c2ccc(Cl)cc2)CC1 24.4%
CC1CCN(S(=O)(=O)c2ccc(NC(=O)C3CC(=O)N(c4ccccc4)C3)cc2)CC1 (stereo unspecified) 4.6%
COc1ccc(-c2ccc(OC(=O)NC3CCS(=O)(=O)C3)cc2)cc1 (stereo unspecified) -3.8%
Cc1cc([N+](=O)[O-])nn1Cc1ccc(F)cc1 -0.9%
O=C(COc1ccccc1F)NNC(=O)c1ccc(N2CCCCC2)c([N+](=O)[O-])c1 4.2%
COc1ccc(-c2csc3ncnc(Oc4ccc5c(C)cc(=O)oc5c4)c23)cc1 -2.5%
COc1cccc(-n2nc(C(=O)N3CCN(Cc4ccccc4)CC3)c3ccccc3c2=O)c1 3.5%
C/C(=N\NC(=O)c1cccnc1)c1ccc(-n2ccnc2)cc1 -10.3%
O=C(Nc1ccccc1)c1ccc2nsnc2c1 -6.4%
Nc1ccc(N=Nc2ccccc2Cl)c(N)n1 12%
Cc1ccc(C2SCC(=O)N2c2ccccc2)cc1 (stereo unspecified) -5.6%
COCCNc1nc2nonc2nc1N1CCCC1c1nccs1 (stereo unspecified) -8.3%
CC(C)=CCc1ccc(O)c(=O)cc1C(C)C -0.3%
CC1(c2ccccc2Cl)NC(=O)N(CC(=O)NC(=O)NCc2ccco2)C1=O (stereo unspecified) -2.3%
O=C(c1[nH]ncc1-c1ccc(Cl)cc1)C1CO1 (stereo unspecified) -22%
Oc1ccccc1C1=NN(c2ccccc2)C(c2ccccc2)C1 (stereo unspecified) 25.2%
O=S1(=O)CC(N2CCC(Cc3ccccc3)CC2)CN1Cc1ccccc1 (stereo unspecified) 6.6%
COc1cc(C2C(C(=O)OCCC#N)=C(C)NC3=C2S(=O)(=O)c2ccccc23)cc(OC)c1OC (stereo unspecified) -7.7%
O=S(=O)(c1ccc(Cl)cc1)c1nc(-c2ccco2)oc1N1CCCCC1 17.9%
Cc1ccc(C2=NN(C(=O)CSc3nc(N)cc(N)n3)C(c3ccco3)C2)cc1 (stereo unspecified) 1.5%
CC(C)Oc1ccc(CN2CCC2(C)C(=O)NCc2ccc(C(F)(F)F)cc2)cc1 (stereo unspecified) 34.4%
O=C(NCc1ccco1)c1ccc([N+](=O)[O-])cc1Cl 5.6%
CCOC(=O)Nc1ccc(S(=O)(=O)N(C)C(C)C)cc1 -3.7%
COc1cccc(C2CC(c3ccccc3)=NN2S(=O)(=O)c2ccccc2)c1OC (stereo unspecified) 20%
O=C(Nc1cccc(C(F)(F)F)c1)c1ccc(N2CCNCC2)c([N+](=O)[O-])c1 -5%
COc1cccc(-c2sc3ccc(OC)cc3c2-c2ccc(OCCN3CCCCC3)cc2)c1 15.5%
CC[C@@]12C(=O)N(c3ccccc3)C(=O)N1[C@H](c1ccc(Br)cc1)[C@@H]1C(=O)N(C(C)(C)C)C(=O)[C@@H]12 13.2%
Cc1noc(C)c1C(=O)N1CCC1(C)C(=O)NS(=O)(=O)c1ccc(C#N)cc1 (stereo unspecified) -9%
CC(C)Oc1ccc(CCc2n[nH]c(=S)n2Cc2ccccc2)cc1 19.3%
Cc1cccc(OCC(=O)OCC(=O)Nc2ccc(Cl)cn2)c1 -6.1%
COc1ccc(N2CCN(S(=O)(=O)c3cc(Br)cnc3N)CC2)cc1 -1.1%
C=C(Cl)COC(=O)C1C2C=CC(C2)C1C(=O)O (stereo unspecified) -6.6%
O=S(=O)(Nc1ccc(-n2cnnn2)cc1)c1ccc(Cl)cc1 2.4%
CCC1CCCCN1CCCNC(=O)c1cc2c(Cl)nc3ccccc3c2s1 (stereo unspecified) -5.7%
Cc1noc(C)c1NC(=O)Nc1ccc2c(c1)C(=O)N([C@H](C)CO)C[C@H](C)[C@@H](CN(C)C(=O)Nc1ccccc1)O2 -5.3%
COCC1CCN(C(=O)C2CCC(=O)N(Cc3cccc(C(F)(F)F)c3)C2)CC1 (stereo unspecified) -6.2%
N#Cc1c(/N=C/N2CCCC2)oc(-c2ccccc2)c1-c1ccccc1 27.6%
COc1ccc(Br)c(Cn2c(C)c(C(=O)NCc3cccs3)sc2=O)c1 19.7%
O=S(=O)(c1cnccc1N1CCN(/N=C/c2ccc(Br)cc2)CC1)N1CCCCC1 31.4%
O=C(Nc1cccc(S(=O)(=O)N2CCOCC2)c1)C12CC3CC(CC(C3)C1)C2 9.3%
O=C(CCl)Nc1ccc(Sc2ccc(NC(=O)CCl)cc2)cc1 2.8%
CC/C(Cc1ccccc1)=N/NC(=O)CCn1nnc2ccccc21 -8.1%
CC(=O)c1c(C)[nH]c(C(=O)N2CCN(S(=O)(=O)c3ccc(F)c(F)c3)CC2)c1C -3.9%

inhibition, active:
CCC(CC)COC(=O)C1=C(C)NC(=O)NC1c1ccc([N+](=O)[O-])cc1 (stereo unspecified) 71.6%
Cc1ccc(S(=O)(=O)N2CC[C@H]3[C@@H](C2)C(=O)C[C@@H](c2ccccc2)N3S(=O)(=O)c2ccc(C)cc2)cc1 79.6%
CC(NC(=O)Nc1cccc([N+](=O)[O-])c1)c1ccc2c(c1)OCO2 (stereo unspecified) 83.4%
CCOC(=O)N1CCN(Cc2nc3ccc([N+](=O)[O-])cc3c(=O)n2-c2cccc(OC)c2)CC1 72.4%
O=C(NCc1ccco1)/C(=C\c1cccc([N+](=O)[O-])c1)NC(=O)c1ccco1 51.4%
CCN1C(=O)[C@H]2[C@@H](c3ccc(SC4CCCCC4)c(OC)c3)N[C@@](Cc3ccccc3)(C(=O)OC)[C@H]2C1=O 63.1%
Cc1cccc(-n2c(SCC(=O)Nc3cccc(S(=O)(=O)NC4=NCCCCC4)c3)nc3ccccc3c2=O)c1C 71.3%
O=[N+]([O-])c1cc(Br)c(O)c(/C=N/Nc2nc3ccccc3s2)c1 52.5%
COc1ccccc1C1CC(=O)n2c(nc(-c3ccccc3)c2-c2ccccc2)S1 (stereo unspecified) 54.5%
O=C(Nc1nnc(SCc2ccccc2Cl)s1)c1cccc([N+](=O)[O-])c1 58.6%
O=C(c1ccc2c(c1)N(Cc1ccc(F)cc1)C(=O)c1ccccc1S2(=O)=O)N1CCN(c2ccccn2)CC1 56.9%
